Screening data from PubChem.
The list is not random: actives were taken first. Their share in the collection is about 11%.
AmpC inh detg: qHTS Inhibitors of AmpC Beta-Lactamase (assay with detergent); Potency, µM (top dose mostly 114 µM), inactives show top-dose activity change, negative = inhibition, most hits filed as inhibitors; AmpC hydrolysis of nitrocefin, absorbance 480 nm, 0.01% Triton; P00811; actives 0.041% (n = 370,000);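 note: 0% = no-compound wells and -100% = no-enzyme wells; nearly all actives have a fitted effect of over 25% in size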
Target sequence (P00811 whole entry, looked up): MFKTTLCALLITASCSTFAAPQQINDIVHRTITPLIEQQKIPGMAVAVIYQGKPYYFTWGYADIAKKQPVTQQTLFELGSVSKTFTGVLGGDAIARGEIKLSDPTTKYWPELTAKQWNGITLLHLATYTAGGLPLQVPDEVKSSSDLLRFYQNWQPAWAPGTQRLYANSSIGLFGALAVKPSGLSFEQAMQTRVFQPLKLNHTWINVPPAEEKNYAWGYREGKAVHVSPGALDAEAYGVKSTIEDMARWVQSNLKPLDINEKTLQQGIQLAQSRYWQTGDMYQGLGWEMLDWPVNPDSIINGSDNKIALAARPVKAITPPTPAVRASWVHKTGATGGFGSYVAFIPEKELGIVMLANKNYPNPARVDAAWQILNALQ
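20 mM phosphate pH 7.0 + 0.01% (detergent screen) or 0.0001% Triton X-100; 5.3 nM AmpC reagent; cpd preinc 15 min RT; nitrocefin (800 uM stock) to start; A480 q20 s × 4 min; Activity was normalised to no-enzyme and no-compound control wells.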
Pf growth 48h: Primary qHTS for delayed death inhibitors of the malarial parasite plastid, 48 hour incubation | P. falciparum luciferase growth in erythrocytes, 48 h | Potency, µM (highest dose often 28.7 µM), without a hit: at the top dose activity change, negative = inhibition, actives largely listed as inhibitors | actives 5.9% (n = 310,000) | AID 504832, 2011
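Growth was read as firefly luciferase luminescence after a 48 h, 37 C, 5% CO2 exposure of compounds to reporter-bearing P. falciparum cultures (0.1% parasitemia, 2% hematocrit final) in Albumax-supplemented RPMI 1640.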
AMA1-RON2 inh: qHTS for Inhibitors of AMA1-RON; Towards Development of Antimalarial Drug Lead: Primary Screen; Plasmodium falciparum AMA1 (3D7) - RON2 peptide interaction; AlphaScreen AMA1-biotinylated RON2 peptide binding; Potency, µM (top dose mostly 58.2 µM), for inactives: at the top dose activity change, negative = inhibition, actives largely listed as inhibitors; actives 0.2% (n = 360,000);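 note: 0% = vehicle wells and -100% = peptide control; nearly all actives have a fitted effect of over 45% in size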
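AMA1 (3D7) with his tag at 25 nM final met compounds first, then biotinylated RON2 peptide at 25 nM; detection used donor plus acceptor beads, 10 µg/mL apiece, read by AlphaScreen after 30 min at room temperature.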
HCV inhibitor: qHTS Assay for Inhibitors of Hepatitis C Virus (HCV) | Huh7.5.1 HCVcc-Cre infection, luciferase reporter, 44 h | Potency, µM (doses to about 41.8 µM), for inactives: at the highest dose activity change, negative = inhibition, actives largely listed as inhibitors | actives 3.4% (n = 340,000) | AID 651820, 2012
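Seed cells (1,000/well) for 4 h; treat with compound and infect with HCVcc-Cre, moi about 0.5. Incubate 44 h, then detect luciferase activity.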
Pf growth 96h: Primary qHTS for delayed death inhibitors of the malarial parasite plastid, 96 hour incubation; Potency, µM (titrated, usually from 28.7 µM), inactives show at the top dose activity change, negative = inhibition, actives largely listed as inhibitors; AID 504834, 2011; P. falciparum luciferase reporter growth, 96 h; actives 6.9% (n = 320,000)
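Parasite growth measured via integrated firefly luciferase reporter in P. falciparum. Infected erythrocytes at 2% hematocrit, 0.05% parasitemia final were treated 96 hours at 37 C under 5% CO2, and luminescence was read.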
AmpC inh no detg: qHTS Inhibitors of AmpC Beta-Lactamase (assay without detergent); P00811; AmpC nitrocefin hydrolysis, absorbance 480 nm, 0.0001% Triton; Potency, µM (doses to about 57.1 µM), without a hit: at the top dose activity change, negative = inhibition, hits mostly inhibitors; actives 0.52% (n = 330,000);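 note: plate controls were no compound for no effect and no enzyme for full effect; nearly all actives have a fitted effect of over 20% in size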
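20 mM phosphate pH 7.0 + 0.01% (detergent screen) or 0.0001% Triton X-100; 5.3 nM AmpC reagent; cpd preinc 15 min RT; nitrocefin (800 uM stock) to start; A480 q20 s × 4 min; Activity was normalised to no-enzyme and no-compound control wells.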
* = called active by the depositor; ? = inconclusive; nt = not tested or not shown; [ ] = dose if it differs, or a comment. Calls come from the whole dose curve; as a rule, active = well fitted curve in the direction sought with a large enough effect; inconclusive = small, poorly fitted or top-dose-only effect, or another doubt; inactive = no such curve, though single readings can be large; an effect the other way counts as inactive or inconclusive. Unless noted, % is set by controls: 0 for no effect and ±100 for the full control effect; potency is the fitted concentration of half-maximal effect.

SMILES | AmpC inh detg | Pf growth 48h | AMA1-RON2 inh | HCV inhibitor | Pf growth 96h | AmpC inh no detg
CCC1CCCCN1C(=O)Cn1c(=O)n(CCC(=O)NCc2ccco2)c(=O)c2sccc21 (stereo not drawn) | -7% | -16% | -2% | 31% | 5.2µM* | -5%
FC(F)(F)c1cc(-c2cccs2)nc(N2CCOCC2)n1 | 0% | -25% | 46% | ? | nt | -9%
COc1cc(C(=O)Nc2ccc(NC(=O)C3CCCCC3)nc2)cc(OC)c1OC | -12% | ? | -10% | ? | ? | -7%
Cc1ccc(S(=O)(=O)N2CCOCC2)cc1C(=O)Nc1cc(Cl)ccc1N1CCOCC1 | -2% | 4.7µM* | -7% | 23% | ? | 77%
CCc1ccccc1Nc1ncnc2c1cnn2-c1ccc(Cl)cc1 | -1% | nt | nt | nt | nt | nt
COc1cccc(C(c2sc3nc(-c4ccco4)nn3c2O)N2CCC3(CC2)OCCO3)c1 (stereo not drawn) | 1% | nt | nt | nt | nt | nt
CC1CCN(S(=O)(=O)c2ccc(C(=O)Nc3ncccc3O)cc2)CC1 | -13% | ? | 36% | -23% | 5.2µM* | -19%
Cc1cccnc1NCc1ccc(O)c2ncccc12 | -15% | ? | -38% | 10µM* | 34% | -17%
COc1cc(OC)cc(C(=O)NCc2ccc3[nH]c(C)cc3c2)c1 | 4% | 9.3µM* | -14% | -7% | 19µM* | -42%
CN(C)CCCNC(=S)Nc1ccc(-c2ccccc2)cc1 | -6% | ? | -1% | 11µM* | ? | -1%
COc1ccc(CP(=O)(c2ccccc2)c2ccccc2)cc1 | -8% | ? | -14% | 10% | ? | -10%
O=C(NC1CCCCC1)c1ccc(CSc2nc3cccnc3n2Cc2ccccc2)cc1 | 19% | nt | nt | nt | nt | nt
COc1ccc(/C=N/NC(=O)c2ccn[nH]2)cc1Cn1nc(C)c([N+](=O)[O-])c1C | 2% | 6% | 80% | ? | -10% | -23%
CCc1ccc([C@@H]2C[C@H]3CN(Cc4ccccc4OC)C(=O)[C@]34CCCN24)cc1 | 6% | 5.9µM* | -6% | ? | ? | 87%
CCN1C(=O)[C@@H]2[C@@H](c3ccc(-c4ccc5c(c4)OCO5)cc3)N3CCCC[C@@]3(C(=O)OC)[C@@H]2C1=O | 1% | ? | -14% | ? | 13µM* | 45%
CCOC(=O)c1c(CNc2ccncc2)n(C)c2cc(Br)c(O)cc12 | 1% | 0.33µM* | -5% | 5% | 0% | -23%[11.4 µM]
C=CCC[C@H](Cc1ccc(F)cc1)C(=O)OC[C@@H](C)NC(=O)[C@H](CC=C)CC(=O)NCCO | nt | nt | 20% | ? | nt | 161%
COc1ccc(CCNc2nc3ccccc3c3nc(-c4cccc(C)c4)nn23)cc1OC | 3% | nt | nt | nt | nt | nt
COc1cccc(CN2CCN(Cc3ccc(C)o3)CC2CCO)c1 (stereo not drawn) | -7% | 0% | -2% | 4% | 13µM* | 5%
CC1(C)CC(=O)CC(C)(C)N1O | nt | nt | 1% | nt | nt | nt
CCc1cccc(N2C(=O)CSC23C(=O)Nc2ccccc23)c1 (stereo not drawn) | 10% | nt | nt | nt | nt | nt
Cc1cc(C)cc(NC(=O)NCc2noc3ccccc23)c1 | -10% | nt | nt | nt | nt | nt
Cc1ccc(C)c(COC(=O)c2cc([N+](=O)[O-])ccc2N2CCOCC2)c1 | -12% | ? | -22% | 13µM* | ? | 33%
CN(C)C(=O)c1ccc(-c2nnc(NCc3ccccc3)c3ccccc23)cc1 | 6% | 13µM* | 5% | 4% | 2.9µM* | -19%
Cc1cccc2c1Sc1ccc(Cl)cc1CC2N1CCNCC1 (stereo not drawn) | nt | nt | 13% | 13µM* | nt | nt
SMILES | AmpC inh detg | Pf growth 48h | AMA1-RON2 inh | HCV inhibitor | Pf growth 96h | AmpC inh no detg
O=C1C(Cc2ccccc2)Nc2ncnc(N3CCN(c4ccccc4)CC3)c2N1Cc1ccc(Br)cc1 (stereo not drawn) | nt | nt | -7% | ? | nt | ?
COc1ccc(NC(=O)Cn2nnc(C(=O)NCc3cccs3)c2N)cc1Cl | ? | 12% | 1% | 5% | 5% | -28%
COc1ccc(Nc2nc(N3CCCCC3)c3ccccc3n2)cc1 | 3% | 7.4µM* | -40% | ? | 4.7µM* | -23%
CC1CN(S(=O)(=O)c2cc(C(=O)NCCC3=CCCCC3)ccc2Cl)CC(C)O1 (stereo not drawn) | 4% | 10µM* | -15% | ? | ? | 40%
Cc1ccc(S(=O)(=O)NCCc2nnc3ccc(SCc4ccc(F)cc4)nn23)cc1 | -1% | nt | nt | nt | nt | nt
CC(=O)NC(c1cc(Cl)c2cccnc2c1O)C(C)C (stereo not drawn) | ? | 3.7µM* | nt | nt | 10µM* | 1%
CCOc1ccc(NC(=O)c2ccc3c(=O)n4c(nc3c2)CCCCC4)cc1 | -1% | ? | 11% | 11µM* | 16% | -17%
Cc1oc(-c2cccc(F)c2)nc1CN(Cc1ccccc1)C[C@@H]1CCC(=O)N1 | 9% | ? | -2% | 2% | 8.3µM* | 191%
COc1cccc(CNC(=O)C(=O)NCC(c2ccco2)S(=O)(=O)c2cccs2)c1 (stereo not drawn) | 0% | nt | nt | nt | nt | nt
Cc1c(C(=O)Nc2ccc(-n3c(C)nc4ccccc4c3=O)cc2)cccc1[N+](=O)[O-] | 2% | nt | nt | nt | nt | nt
Clc1ccc(CNCC2CCCO2)cc1 (stereo not drawn) | -14% | 52% | 13% | -7% | 18% | -9%
CCn1cc(C2C3=C(CC(C)(C)CC3=O)N(c3ccccc3)C3=C2C(=O)CC(C)(C)C3)c(C)n1 | -7% | ? | -21% | -7% | 8.3µM* | -9%
O=C(CSc1nc2c([nH]c3ccccc32)c(=O)n1-c1ccccc1)Nc1ccc2c(c1)OCO2 | -10% | nt | nt | nt | nt | nt
O=C1CC2(CCCCC2)Oc2ccc(O)cc21 | 2% | -24% | 1% | 15% | 4.1µM* | -22%
O=C(NNc1c2ccccc2nc2ccccc12)c1cccc(O)c1 | 4% | 13µM* | -15% | ? | ? | -22%
O=c1[nH]c2ccc(Cl)cc2c(-c2ccccc2)c1SC(=S)N1CCCCC1 | -1% | 13% | 14% | 10% | nt | 10µM*
Cc1c(CNC2CCCCC2)c(C(=O)O)c(C)n1Cc1c(F)cccc1Cl | 25% | nt | nt | nt | nt | nt
